Data reported in PubChem BioAssay (EPA / NIEHS).
Where “and” joins values, the source holds several entries; their conditions need not be identical. Equal values may be shown once. Results filed as inconclusive are left out. Calls of active or inactive are those of the source. How the source made its calls, unless noted: active means hit-call score of the fitted dose curve at least 0.9, where 1 is the maximum; inconclusive means response in the unintended direction; inactive means score below 0.9.

Key:
[1] = target: human Peroxisome Proliferator-activated Receptor alpha (PPARa), PPARA (gene 5465) (UniProt Q07869); assay: ATG_PPARa_TRANS: Attagene TRANS-FACTORIAL HepG2 Assay for human Peroxisome Proliferator-activated Receptor alpha (PPARa) (AID 2283001);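 on AC50: potency for gain of reporter signal over DMSO so agonist or activator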
Procedure, shortened: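 Cells (HepG2) are transfected with multiple reporter transcription units, exposed to chemical for 24 h, then total RNA is reverse-transcribed and amplified. Labelled products are quantified by capillary electrophoresis; induction is referenced to DMSO.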

[2] = target: human Peroxisome Proliferator-activated Receptor delta (PPARd), PPARD (gene 5467) (UniProt Q03181); assay: ATG_PPARd_TRANS: Attagene TRANS-FACTORIAL HepG2 Assay for human Peroxisome Proliferator-activated Receptor delta (PPARd) (AID 2283002)
Procedure, shortened: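 HepG2 cells transiently transfected with multiplexed GAL4-UAS reporter units and exogenous chimeric NR-Gal4 proteins; 24 h compound exposure. Reporter mRNA measured by RT-PCR, 6-FAM labelling, HpaI digestion and capillary electrophoresis; gain of signal versus DMSO.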

[3] = target: Peroxisome proliferator-activated receptor gamma (Homo sapiens) (UniProt P37231); assay: ATG_PPARg_TRANS: Attagene TRANS-FACTORIAL HepG2 Assay for human Peroxisome Proliferator-activated Receptor-gamma (PPARg) (AID 2283007)
Procedure, shortened: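 Transient transfection of HepG2 with GAL4-UAS-driven reporter units; chemical dosing 24 h; total RNA → oligo(dT) RT → PCR with reporter primers → 6-FAM primer extension → HpaI digest 2 h 37 C → capillary electrophoresis. Positive direction vs DMSO.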

[4] = target: Nuclear receptor subfamily 1 group I member 2 (Homo sapiens) (UniProt O75469); assay: ATG_PXR_TRANS: Attagene TRANS-FACTORIAL HepG2 Assay for human Pregnane X Receptor (PXR) (AID 2283008)
Procedure, shortened: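 Transient HepG2 transfectants carrying multiplexed reporter transcription units; PXR activity read through a Gal4 chimera. 24 h exposure. RT-PCR/CE fluorescence; upward curve fit referenced to DMSO.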

[5] = target: human RAR-related Orphan Receptor gamma (RORg), RORC (gene 6097) (UniProt P51449); assay: ATG_RORg_TRANS: Attagene TRANS-FACTORIAL HepG2 Assay for human RAR-related Orphan Receptor gamma (RORg) (AID 2283011);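 on AC50: potency for induction of reporter transcripts above DMSO so activators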
Procedure, shortened: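 Activity is scored as increase in GAL4-UAS reporter mRNA over DMSO, detected by fluorescent RT-PCR and capillary electrophoresis in HepG2 cells transiently expressing a RORg-Gal4 chimera, 24 h after dosing.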

[6] = target: Retinoic acid receptor RXR-alpha (Homo sapiens) (UniProt P19793); assay: ATG_RXRa_TRANS: Attagene TRANS-FACTORIAL HepG2 Assay for human Retinoid X Receptor alpha (RXRa) (AID 2283012)
Procedure, shortened: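 Measures exogenous chimeric NR-GAL4 activity in transfected HepG2 liver cells after 24 h of dosing. Induced reporter mRNA was detected by RT-PCR with capillary electrophoresis, and gain of signal was analysed against DMSO.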

[7] = target: human Retinoid X Receptor beta (RXRb), RXRB (gene 6257) (UniProt P28702); assay: ATG_RXRb_TRANS: Attagene TRANS-FACTORIAL HepG2 Assay for human Retinoid X Receptor beta (RXRb) (AID 2283013)
Procedure, shortened: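 Chimeric receptor-Gal4 activity was assessed in transiently transfected human HepG2 cells after 24 h exposure. Transcripts from GAL4-UAS reporters were quantified by fluorescent RT-PCR and capillary electrophoresis, with DMSO as negative control and baseline.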

[8] = target: human Vitamin D Receptor (VDR), VDR (gene 7421) (UniProt P11473); assay: ATG_VDR_TRANS: Attagene TRANS-FACTORIAL HepG2 Assay for human Vitamin D Receptor (VDR) (AID 2283022)
Procedure, shortened: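 Fluorescence of labelled reporter cDNA fragments, resolved by capillary electrophoresis, gives mRNA induction after 24 h treatment of HepG2 cells carrying transfected Gal4-fusion reporter units. Activity is fitted in the positive direction with DMSO as baseline.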

[9] = target: human Retinoic Acid Receptor beta (RARb), RARB (gene 5915) (UniProt P10826); assay: ATG_RARb_TRANS: Attagene TRANS-FACTORIAL HepG2 Assay for human Retinoic Acid Receptor beta (AID 2283004)
Procedure, shortened: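 HepG2, transient MRTU transfection, NR–Gal4 chimera, 24 h treatment; RT-PCR plus CE fluorescence detection of reporter mRNA; gain of signal vs DMSO.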

[10] = target: Retinoic acid receptor alpha (Homo sapiens) (UniProt P10276); assay: ATG_RARa_TRANS: Attagene TRANS-FACTORIAL HepG2 Assay for human Retinoic Acid Receptor alpha (RARa) (AID 2283005)
Procedure, shortened: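 HepG2 cells transiently transfected with multiple reporter units expressing chimeric RARα-GAL4 fusion, with GAL4-UAS-driven reporters. After 24 h compound exposure, reporter mRNA induction quantified by RT-PCR and capillary electrophoresis with fluorescent labeling; gain-of-signal fitted relative to DMSO control.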

[11] = target: human Retinoic Acid Receptor gamma (RARg), RARG (gene 5916) (UniProt P13631); assay: ATG_RARg_TRANS: Attagene TRANS-FACTORIAL HepG2 Assay for human Retinoic Acid Receptor gamma (RARg) (AID 2283009)
Procedure, shortened: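 TRANS format measured activity of exogenous NR-GAL4 fusion (RARg) in transfected HepG2 liver cells after 24 h dosing. Induced reporter RNA was detected by RT-PCR/capillary electrophoresis fluorescence, analysed in the positive direction against DMSO.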

[12] = target: human RAR-related Orphan Receptor beta (RORb), RORB (gene 6096) (UniProt Q92753); assay: ATG_RORb_TRANS: Attagene TRANS-FACTORIAL HepG2 Assay for human RAR-related Orphan Receptor beta (RORb) (AID 2283010)
Procedure, shortened: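 Transfect HepG2 with multiple GAL4-UAS reporter transcription units; dose chemicals for 24 h; isolate RNA, reverse-transcribe and PCR-amplify reporter sequences; label, digest and resolve fragments by capillary electrophoresis; fit increases relative to DMSO.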

[13] = target: human Thyroid Receptor alpha (THRa1), THRA (gene 7067) (UniProt P10827); assay: ATG_THRa1_TRANS: Attagene TRANS-FACTORIAL HepG2 Assay for human Thyroid Receptor alpha (THRa1) (AID 2283014)
Procedure, shortened: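 First, HepG2 cells receive multiple GAL4-UAS reporter units and the chimeric receptor. They are then dosed for 24 h, after which RNA is reverse-transcribed, amplified, labelled, HpaI-cut and sized by capillary electrophoresis; gain relative to DMSO is scored.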

[14] = read-out: Intercellular Adhesion Molecule 1 (ICAM1), ICAM1 (gene 3383); assay: BSK_3C_ICAM1: BioMAP Diversity Plus: 3C Assay for Intercellular Adhesion Molecule 1 (ICAM1) Biomarker Activity (AID 2283003; active means hit-call score of the fitted dose curve at least 0.9, where 1 is the maximum; inactive means score below 0.9); details: primary human endothelial cells (HUVEC); actives raise or lower the signal
Procedure, shortened: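 Chemicals are dosed onto primary human umbilical vein endothelium (3C system). After 24 h, ICAM-1 is measured by ELISA, and responses are fitted bidirectionally relative to DMSO.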

[15] = BSK_3C_Proliferation: Cell Proliferation Assessment in the BioMAP Diversity Plus: 3C Assay (AID 2283006; active means hit-call score of the fitted dose curve at least 0.9, where 1 is the maximum; inactive means score below 0.9;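 on AC50: potency may reflect either rise or fall in cell number versus DMSO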); details: primary human endothelial cells (HUVEC)
Procedure, shortened: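 Cells (human umbilical vein endothelial, sub-confluent) receive test chemical; after 48 h they are fixed in 10% trichloroacetic acid, stained with 0.1% SRB and read at 560 nm. Activity is referenced to DMSO, fitting increases and decreases.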

[16] = read-out: E-selectin (Homo sapiens) (UniProt P16581); assay: BSK_3C_Eselectin: BioMAP Diversity Plus: 3C Assay for Eselectin Biomarker Activity (AID 2283015; active means hit-call score of the fitted dose curve at least 0.9, where 1 is the maximum; inactive means score below 0.9); details: primary human endothelial cells (HUVEC); actives raise or lower the signal
Procedure, shortened: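 Human vascular endothelium from umbilical vein is exposed to test chemicals for 24 h. E-selectin levels are read by ELISA and compared with DMSO controls.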

[17] = read-out: Interleukin-1 alpha (IL1a), IL1A (gene 3552); assay: BSK_BE3C_IL1a: BioMAP Diversity Plus: BE3C Assay for Interleukin-1 alpha (IL1a) Biomarker Activity (AID 2283016; active means hit-call score of the fitted dose curve at least 0.9, where 1 is the maximum; inactive means score below 0.9); details: primary human bronchial epithelial cells; actives raise or lower the signal
Procedure, shortened: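 Signal from IL-1a ELISA, taken 24 h after chemical dosing of human bronchial epithelial cells, is compared with DMSO as baseline using bidirectional curve fitting.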

[18] = read-out: Monocyte Chemoattractant Protein-1 (MCP1), CCL2 (gene 6347); assay: BSK_4H_MCP1: BioMAP Diversity Plus: 4H Assay for Monocyte Chemoattractant Protein-1 (MCP1) Biomarker Activity (AID 2283018; active means hit-call score of the fitted dose curve at least 0.9, where 1 is the maximum; inactive means score below 0.9); details: primary human endothelial cells (HUVEC); actives raise or lower the signal
Procedure, shortened: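 Endothelial cells from umbilical vein were treated with test chemical, then after 24 h MCP-1 levels were quantified by ELISA; endpoint values came from bidirectional fitting with DMSO as baseline of activity.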

[19] = read-out: Human Leukocyte Antigen - DR isotype (HLADR), HLA-DRA (gene 3122); assay: BSK_3C_HLADR: BioMAP Diversity Plus: 3C Assay for Human Leukocyte Antigen - DR isotype (HLADR) Biomarker Activity (AID 2283019; active means hit-call score of the fitted dose curve at least 0.9, where 1 is the maximum; inactive means score below 0.9); details: primary human endothelial cells (HUVEC); actives raise or lower the signal
Procedure, shortened: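 Endothelial cells from human umbilical vein are treated with test chemical; after 24 h, HLA-DR levels are measured by ELISA. Data are fitted in both directions using DMSO as the baseline.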

[20] = read-out: Interleukin-8 (IL8), CXCL8 (gene 3576); assay: BSK_3C_IL8: BioMAP Diversity Plus: 3C Assay for Interleukin-8 (IL8) Biomarker Activity (AID 2283020; active means hit-call score of the fitted dose curve at least 0.9, where 1 is the maximum; inactive means score below 0.9); details: primary human endothelial cells (HUVEC); actives raise or lower the signal
Procedure, shortened: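 Endothelial primary cells of human umbilical vein origin are dosed with chemical; after 24 h the IL-8 biomarker is measured by ELISA, and concentration–response is fitted in both directions versus DMSO.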

Measured: AC50

human Peroxisome Proliferator-activated Receptor alpha (PPARa), PPARA (gene 5465), sequence (Q07869 whole entry, looked up): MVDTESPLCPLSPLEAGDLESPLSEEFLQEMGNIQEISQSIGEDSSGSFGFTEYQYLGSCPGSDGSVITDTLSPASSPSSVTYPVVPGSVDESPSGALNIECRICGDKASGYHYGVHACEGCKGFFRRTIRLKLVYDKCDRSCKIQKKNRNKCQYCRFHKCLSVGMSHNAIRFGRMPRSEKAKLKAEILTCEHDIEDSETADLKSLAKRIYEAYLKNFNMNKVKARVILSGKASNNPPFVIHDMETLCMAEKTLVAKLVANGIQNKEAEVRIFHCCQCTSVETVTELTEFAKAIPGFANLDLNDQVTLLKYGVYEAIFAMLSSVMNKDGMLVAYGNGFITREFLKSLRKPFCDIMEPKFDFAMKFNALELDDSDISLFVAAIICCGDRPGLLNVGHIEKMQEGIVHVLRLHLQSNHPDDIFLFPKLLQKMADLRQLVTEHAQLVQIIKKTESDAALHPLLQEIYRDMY
E-selectin (Homo sapiens), sequence (P16581 whole entry, looked up): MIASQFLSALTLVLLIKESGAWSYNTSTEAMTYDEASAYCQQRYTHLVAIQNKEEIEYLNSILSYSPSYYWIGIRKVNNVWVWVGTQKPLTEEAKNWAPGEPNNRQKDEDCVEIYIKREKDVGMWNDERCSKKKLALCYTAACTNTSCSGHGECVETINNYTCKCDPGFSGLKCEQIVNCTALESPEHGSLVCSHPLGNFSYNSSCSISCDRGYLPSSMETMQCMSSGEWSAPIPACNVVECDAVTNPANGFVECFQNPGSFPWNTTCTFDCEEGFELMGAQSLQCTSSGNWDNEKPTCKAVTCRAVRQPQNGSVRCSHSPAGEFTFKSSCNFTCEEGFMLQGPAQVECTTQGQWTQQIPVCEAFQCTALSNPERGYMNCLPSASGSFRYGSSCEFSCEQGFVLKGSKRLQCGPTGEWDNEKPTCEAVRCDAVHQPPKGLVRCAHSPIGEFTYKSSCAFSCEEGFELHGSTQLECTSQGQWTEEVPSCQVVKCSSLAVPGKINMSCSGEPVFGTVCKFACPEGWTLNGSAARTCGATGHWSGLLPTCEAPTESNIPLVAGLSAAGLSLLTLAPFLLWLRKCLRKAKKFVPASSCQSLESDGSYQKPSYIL
Retinoic acid receptor RXR-alpha (Homo sapiens), sequence (P19793 whole entry, looked up, the tested form may be a part): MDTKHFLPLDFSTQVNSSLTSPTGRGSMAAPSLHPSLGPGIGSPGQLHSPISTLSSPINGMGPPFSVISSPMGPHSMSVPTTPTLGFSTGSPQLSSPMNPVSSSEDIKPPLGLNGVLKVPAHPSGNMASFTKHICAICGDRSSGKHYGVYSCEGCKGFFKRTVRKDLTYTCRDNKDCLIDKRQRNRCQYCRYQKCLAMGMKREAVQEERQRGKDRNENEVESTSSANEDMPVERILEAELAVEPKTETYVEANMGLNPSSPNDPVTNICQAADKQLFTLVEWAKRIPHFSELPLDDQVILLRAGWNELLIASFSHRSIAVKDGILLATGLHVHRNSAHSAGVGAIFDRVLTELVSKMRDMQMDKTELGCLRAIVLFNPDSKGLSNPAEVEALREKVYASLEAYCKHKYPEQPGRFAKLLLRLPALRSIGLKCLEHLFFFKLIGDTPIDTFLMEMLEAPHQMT
Peroxisome proliferator-activated receptor gamma (Homo sapiens), sequence (P37231 whole entry, looked up, the tested form may be a part): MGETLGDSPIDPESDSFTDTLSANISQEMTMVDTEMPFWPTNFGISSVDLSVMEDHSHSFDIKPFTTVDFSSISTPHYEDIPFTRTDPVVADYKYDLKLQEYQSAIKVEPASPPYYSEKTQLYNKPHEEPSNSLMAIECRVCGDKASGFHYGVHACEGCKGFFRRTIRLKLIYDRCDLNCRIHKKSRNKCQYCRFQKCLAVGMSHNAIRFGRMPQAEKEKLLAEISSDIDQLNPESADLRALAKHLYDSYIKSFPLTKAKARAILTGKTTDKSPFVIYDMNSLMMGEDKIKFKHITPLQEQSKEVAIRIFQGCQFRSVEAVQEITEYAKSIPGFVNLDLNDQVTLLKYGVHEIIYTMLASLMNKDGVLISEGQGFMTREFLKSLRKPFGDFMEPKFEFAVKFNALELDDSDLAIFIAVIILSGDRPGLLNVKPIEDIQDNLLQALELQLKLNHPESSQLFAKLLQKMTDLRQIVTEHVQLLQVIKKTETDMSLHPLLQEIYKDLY
human Thyroid Receptor alpha (THRa1), THRA (gene 7067), sequence (P10827 whole entry, looked up, the tested form may be a part): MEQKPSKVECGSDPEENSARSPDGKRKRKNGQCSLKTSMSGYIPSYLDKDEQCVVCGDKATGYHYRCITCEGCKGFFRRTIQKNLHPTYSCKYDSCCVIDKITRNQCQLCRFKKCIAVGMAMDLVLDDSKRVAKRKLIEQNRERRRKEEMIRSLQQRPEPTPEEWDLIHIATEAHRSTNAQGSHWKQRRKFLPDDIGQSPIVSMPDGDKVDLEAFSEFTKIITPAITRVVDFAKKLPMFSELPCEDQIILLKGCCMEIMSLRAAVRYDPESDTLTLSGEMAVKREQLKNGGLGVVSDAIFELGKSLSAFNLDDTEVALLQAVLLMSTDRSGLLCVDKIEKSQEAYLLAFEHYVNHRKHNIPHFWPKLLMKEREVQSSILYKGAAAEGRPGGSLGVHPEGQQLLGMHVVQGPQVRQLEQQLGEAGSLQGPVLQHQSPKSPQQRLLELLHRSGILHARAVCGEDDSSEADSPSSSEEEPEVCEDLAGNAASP
Nuclear receptor subfamily 1 group I member 2 (Homo sapiens), sequence (O75469 whole entry, looked up, the tested form may be a part): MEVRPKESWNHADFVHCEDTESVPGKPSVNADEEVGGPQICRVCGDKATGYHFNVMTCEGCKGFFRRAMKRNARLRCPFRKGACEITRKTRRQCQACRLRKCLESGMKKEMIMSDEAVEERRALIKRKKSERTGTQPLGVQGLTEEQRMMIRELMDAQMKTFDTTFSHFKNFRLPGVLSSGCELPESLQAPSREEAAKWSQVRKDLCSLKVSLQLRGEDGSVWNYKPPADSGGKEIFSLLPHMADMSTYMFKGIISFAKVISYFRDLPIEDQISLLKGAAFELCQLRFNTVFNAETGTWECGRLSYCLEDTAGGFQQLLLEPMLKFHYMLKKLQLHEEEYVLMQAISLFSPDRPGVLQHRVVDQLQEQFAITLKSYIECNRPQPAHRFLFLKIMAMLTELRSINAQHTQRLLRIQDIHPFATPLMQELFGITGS
human RAR-related Orphan Receptor gamma (RORg), RORC (gene 6097), sequence (P51449 whole entry, looked up, the tested form may be a part): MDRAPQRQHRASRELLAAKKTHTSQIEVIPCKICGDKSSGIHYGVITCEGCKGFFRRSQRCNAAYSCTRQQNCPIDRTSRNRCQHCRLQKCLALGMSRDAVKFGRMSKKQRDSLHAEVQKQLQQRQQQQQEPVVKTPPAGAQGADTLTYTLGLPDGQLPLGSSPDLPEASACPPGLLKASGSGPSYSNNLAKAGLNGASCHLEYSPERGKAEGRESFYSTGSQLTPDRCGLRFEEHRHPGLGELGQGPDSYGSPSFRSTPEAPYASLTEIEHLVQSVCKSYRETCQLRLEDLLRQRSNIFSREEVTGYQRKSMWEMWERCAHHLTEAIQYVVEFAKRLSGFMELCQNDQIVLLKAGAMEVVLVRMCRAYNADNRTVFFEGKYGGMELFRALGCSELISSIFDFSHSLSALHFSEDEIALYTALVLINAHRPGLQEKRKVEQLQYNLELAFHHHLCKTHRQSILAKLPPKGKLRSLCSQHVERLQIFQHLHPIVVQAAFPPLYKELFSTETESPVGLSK
human Peroxisome Proliferator-activated Receptor delta (PPARd), PPARD (gene 5467), sequence (Q03181 whole entry, looked up, the tested form may be a part): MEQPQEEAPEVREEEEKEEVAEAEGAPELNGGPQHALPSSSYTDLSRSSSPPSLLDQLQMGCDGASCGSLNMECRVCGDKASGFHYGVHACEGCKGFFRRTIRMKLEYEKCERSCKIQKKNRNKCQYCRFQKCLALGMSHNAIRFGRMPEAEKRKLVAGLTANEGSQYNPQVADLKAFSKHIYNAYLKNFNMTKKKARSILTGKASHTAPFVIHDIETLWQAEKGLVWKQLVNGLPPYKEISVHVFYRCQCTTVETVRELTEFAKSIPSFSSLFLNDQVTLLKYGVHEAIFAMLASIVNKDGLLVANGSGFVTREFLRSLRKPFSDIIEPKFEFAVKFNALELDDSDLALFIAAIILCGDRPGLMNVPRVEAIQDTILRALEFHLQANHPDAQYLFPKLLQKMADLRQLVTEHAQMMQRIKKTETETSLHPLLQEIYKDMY
human RAR-related Orphan Receptor beta (RORb), RORB (gene 6096), sequence (Q92753 whole entry, looked up, the tested form may be a part): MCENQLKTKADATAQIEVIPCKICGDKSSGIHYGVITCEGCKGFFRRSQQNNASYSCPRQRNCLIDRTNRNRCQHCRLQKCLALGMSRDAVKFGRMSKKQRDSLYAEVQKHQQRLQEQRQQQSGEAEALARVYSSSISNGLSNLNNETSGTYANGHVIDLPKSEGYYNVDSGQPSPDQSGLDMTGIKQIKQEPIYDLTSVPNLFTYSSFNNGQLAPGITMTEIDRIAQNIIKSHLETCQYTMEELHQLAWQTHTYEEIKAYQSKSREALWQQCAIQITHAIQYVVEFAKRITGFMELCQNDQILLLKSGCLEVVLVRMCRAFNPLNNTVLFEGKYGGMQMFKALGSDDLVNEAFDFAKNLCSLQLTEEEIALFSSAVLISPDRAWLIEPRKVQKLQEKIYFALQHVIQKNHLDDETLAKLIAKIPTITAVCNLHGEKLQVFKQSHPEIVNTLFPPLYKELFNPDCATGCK
human Vitamin D Receptor (VDR), VDR (gene 7421), sequence (P11473 whole entry, looked up, the tested form may be a part): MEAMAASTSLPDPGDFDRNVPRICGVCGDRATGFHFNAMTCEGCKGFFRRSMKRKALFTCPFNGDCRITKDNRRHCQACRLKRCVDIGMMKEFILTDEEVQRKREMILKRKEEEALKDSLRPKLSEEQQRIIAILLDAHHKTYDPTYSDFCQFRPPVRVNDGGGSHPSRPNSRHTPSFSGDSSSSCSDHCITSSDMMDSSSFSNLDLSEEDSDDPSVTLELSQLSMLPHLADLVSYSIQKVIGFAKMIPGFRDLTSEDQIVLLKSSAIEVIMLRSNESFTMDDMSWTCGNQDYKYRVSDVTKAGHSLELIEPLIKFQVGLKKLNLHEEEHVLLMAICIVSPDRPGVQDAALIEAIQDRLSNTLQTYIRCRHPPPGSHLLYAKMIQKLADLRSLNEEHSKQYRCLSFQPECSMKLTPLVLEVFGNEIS

CCCOC(=O)CCCCC(=O)OCCC
inactive: [1] | [2] | [3] | [4] | [5] | [6] | [7] | [8]

CCCC(C)CCC(C)=O (configuration not stated)
inactive: [1] | [2] | [9] | [10] | [4] | [11] | [12] | [13] | [8]

O=C1CC2CC1C1CCCC21 (configuration not stated)
inactive: [1] | [2] | [3] | [4] | [11] | [12] | [6] | [7] | [13]

CCCCCCCCO[C@@H]1O[C@H](CO)[C@@H](O)[C@H](O)[C@H]1O
inactive: [1] | [2] | [3] | [4] | [5] | [6] | [13] | [8]

O=C(c1ccc(O)cc1)c1ccc(O)cc1O
active: [15] 20 µM and 15 µM | [3] 35.3 µM
not listed: [5] | [8] | [9] | [10] | [11]
inactive: all other assays above

O=c1c2ccccc2oc2ccccc12
active: [4] 27.3 µM | [17] 0.173 µM
not listed: [2] | [3] | [5] | [7] | [8] | [12]
inactive: all other assays above

COc1ccc2nc(N)sc2c1
not listed: [2] | [7] | [8] | [9] | [10] | [13]
inactive: all other assays above

NC(=O)OCC(COC(N)=O)c1ccccc1
inactive: [1] | [2] | [4] | [12] | [5] | [13]

CCC(CO)CO
inactive: [1] | [9] | [4] | [12] | [5] | [6] | [13]

FC(F)=C(F)OC(F)(F)C(F)(F)C(F)(F)F
inactive: [1] | [2] | [3] | [4] | [8]

Cc1ccccc1C
inactive: [1] | [9] | [10] | [3] | [4] | [11] | [6] | [13]

C=CC(=O)OCC(Br)CBr (configuration not stated)
active: [1] 144 µM | [14] 30.1 µM | [15] 9.42 µM | [3] 51.6 µM | [4] 100 µM | [5] 176 µM | [16] 20 µM | [17] 20 µM | [18] 26.6 µM | [19] 5.44 µM | [20] 20 µM
inactive: [12] | [6] | [13]
